This is part of a sample that, as a whole, favours compounds with a hit. Of some 79,000 tested, about 15% had one in any assay. Rule as the data show it: active = growth inhibition above about 70%; inactive = the rest.
How the values were obtained:
[1] = NCI Yeast Anticancer Drug Screen. Data for the rad50 strain (AID 155);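 also: 0% = growth of vehicle-only cultures of the same strain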; settings: S. cerevisiae rad50 strain growth inhibition; at 50.0 µM; active compounds read high
Procedure, shortened: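 Growth of the mutant yeast was measured after compound exposure and referenced to vehicle-treated cultures.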

[2] = NCI Yeast Anticancer Drug Screen. Data for the mec2-1 strain (AID 157); settings: S. cerevisiae mec2-1 strain, at 50.0 µM, active compounds read high
Procedure, shortened: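 Readout is yeast growth inhibition, normalised to vehicle-treated controls, in the mec2-1 strain exposed to compound.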

[3] = NCI Yeast Anticancer Drug Screen. Data for the sgs1 mgt1 strain (AID 161);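 also: 0% = growth of cultures given vehicle only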; settings: S. cerevisiae sgs1 mgt1 strain, at 50.0 µM, active compounds read high
Procedure, shortened: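 Growth of a repair-deficient yeast mutant was monitored after compound treatment and expressed as inhibition relative to vehicle-treated cultures.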

[4] = NCI Yeast Anticancer Drug Screen. Data for the cln2 rad14 strain (AID 165);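 also: 0% = growth equal to vehicle treated cultures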; settings: S. cerevisiae cln2 rad14 strain, at 50.0 µM, active compounds read high
Procedure, shortened: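 Relative to vehicle controls, growth inhibition of compound-treated cln2 rad14 yeast was recorded.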

[5] = NCI Yeast Anticancer Drug Screen. Data for the bub3 strain (AID 167); settings: S. cerevisiae bub3 mutant strain, at 50.0 µM, active compounds read high
Procedure, shortened: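 Whole-cell yeast assay. The mutant strain was incubated with compounds, and growth inhibition was determined by comparison with vehicle-treated cells.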

[6] = NCI Yeast Anticancer Drug Screen. Data for the mlh1 rad18 strain (AID 175); settings: S. cerevisiae mlh1 rad18 strain growth inhibition; at 50.0 µM; active compounds read high
Procedure, shortened: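 Test agents were incubated with a yeast strain of defined genotype (DNA damage repair defect). Inhibition of growth was derived by comparison with vehicle-exposed cultures.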

Measured: growth inhibition

O=C(O)/C=C/c1ccncc1
inactive: [1] -1.7% | [2] -6.35% | [3] -7.15% | [4] 3.75% | [5] -0.3% | [6] 5.1%

CCc1nnc2sc(=S)[nH]n12
inactive: [1] -7.65% | [2] -14.6% | [3] -15.8% | [4] -7.4% | [5] 2.45% | [6] -12.9%

O=C(COc1ccc(Cl)cc1)OCCCl
inactive: [1] 10% | [2] 8.3% | [3] 9.1% | [4] 0.35% | [5] 9.3% | [6] 8.3%

COc1ccc(C(=O)O)c2c(=O)c3ccccc3[nH]c12
inactive: [1] -28.8% | [2] -3.2% | [3] -8.55% | [4] 17.2% | [5] 3.2% | [6] 26.8%

CCCCCCCCCCCCSC(=O)NCCC
inactive: [1] -3.75% | [2] -2.05% | [3] 1.6% | [4] 0.05% | [5] 3.45% | [6] 1.4%

O=[N+]([O-])c1cccc(C2OCC3(CO2)COC(c2cccc([N+](=O)[O-])c2)OC3)c1 (configuration not stated)
inactive: [1] 2.95% | [2] -21.8% | [3] 6.5% | [4] 10.2% | [5] -3.1% | [6] 10.8%

C#CC1(O)CCC2[C@@H]3CCc4cc(Oc5nc(F)nc(-c6c7ccccc7cn6C)n5)ccc4C3CC[C@@]21C (some centres not stated)
inactive: [1] 37.5% | [2] 25.3% | [3] 1.4% | [4] 5.05% | [5] 32.6% | [6] 42.8%

CC(=O)Nc1ccc(NC(=O)C2CC3C=CC2C3)cc1 (configuration not stated)
inactive: [1] 7.55% | [2] -11% | [3] -33% | [4] 3.1% | [5] -10.7% | [6] 23.2%

CCOC(=O)NC(C(=O)OCC)(N1CCN(c2cc3c(cc2F)c(=O)c(C(=O)O)cn3CC)CC1)C(F)(F)F (configuration not stated)
inactive: [1] -10.5% | [2] -25.2% | [3] -11.1% | [4] -24.4% | [5] -7.55% | [6] -5.05%

CCCCCCCCCc1cc(=O)c2ccc(OCc3ccccc3)cc2o1
inactive: [1] -42.5% | [2] -28.6% | [3] -21.1% | [4] -11.2% | [5] -28.6% | [6] -42%

NC(=O)NNC(=O)c1nc[nH]c1[N+](=O)[O-]
inactive: [1] -24.2% | [2] -3.3% | [3] 11.6% | [4] -15.9% | [5] -18.2% | [6] -13.3%

CCOC(=O)C1C2CCCC(=O)C21 (configuration not stated)
inactive: [1] 9% | [2] -4.5% | [3] 3.9% | [4] -56.8% | [5] 12.1% | [6] 3.3%

Cc1ccc(S(=O)(=O)OC2C3OC(C)(C)OC3OC2C2CSC(=S)S2)cc1 (configuration not stated)
inactive: [1] 0.3% | [2] -6.6% | [3] 10.1% | [4] -12.8% | [5] -25.3% | [6] 4%

COc1ccc(-c2cc(=O)c3ccc(C)nc3[nH]2)cc1
inactive: [1] -18.9% | [2] -30.8% | [3] -40.4% | [4] -20.7% | [5] -16.1% | [6] -18.8%

CC(O)CN1c2ccccc2Sc2ccccc21 (configuration not stated)
inactive: [1] -17.4% | [2] -13.7% | [3] -13.2% | [4] -18.2% | [5] -13.8% | [6] 7.55%

O=C1c2cccc3cc([N+](=O)[O-])cc(c23)C(=O)N1Cc1ccco1
inactive: [1] 24.6% | [2] 8.85% | [3] 32.2% | [4] 16.8% | [5] 7.65% | [6] 0.95%

CCOC(=O)c1c(C)c2c(n1C)CCC(C(=O)OCC)C2=O (configuration not stated)
inactive: [1] -3.15% | [2] 9.4% | [3] 10.3% | [4] 11.4% | [5] 4.6% | [6] 0.45%

Fc1cccc(-c2nnc(-c3cccc(F)c3)o2)c1
inactive: [1] 12.7% | [2] -10.1% | [3] -6.9% | [4] -38% | [5] -2.65% | [6] -4.85%

COc1ccc(Cl)cc1NC(=O)CC(C)=O
inactive: [1] -9.9% | [2] -12.2% | [3] 3.45% | [4] 6.45% | [5] -3.2% | [6] -5.95%

Cn1c(=O)c(C(=O)NC23CC4CC(CC(C4)C2)C3)c(O)c2ccccc21
inactive: [1] -44.2% | [2] -37% | [3] -46.5% | [4] -16.3% | [5] -53% | [6] -19.9%

O=S1(=O)OCCOS(=O)(=O)C1S(=O)(=O)c1cccc2ccccc12
inactive: [1] -19.2% | [2] -5.95% | [3] 12.8% | [4] -8.7% | [5] -2.95% | [6] 27%

[Cl][Pt+2][Cl].[NH-]c1ccccc1F.[NH-]c1ccccc1F
inactive: [1] 11.2% | [2] 32.9% | [3] -14.8% | [4] 15.8% | [5] -26.9% | [6] 34.4%

CCCCCCCCCCCCCCCCSc1ccc(S(=O)(=O)N(C)C)cc1N
inactive: [1] -16.3% | [2] -36.8% | [3] 3.15% | [4] 10% | [5] 0.75% | [6] 11.9%

CCC(=O)NC(OCC1(CC)COC1)(C(F)(F)F)C(F)(F)F
inactive: [1] -8.6% | [2] -10.8% | [3] -37.1% | [4] 2.75% | [5] -11.5% | [6] -13.2%

CC1(C)CC(C#N)CC(C)(C)N1O
inactive: [1] 1.9% | [2] -0.75% | [3] 0.5% | [4] -20.9% | [5] -4.8% | [6] -0.95%

C#CC(CCC)NC(C)(C)C (configuration not stated)
inactive: [1] 31.7% | [2] -13.9% | [3] 7.35% | [4] -10.8% | [5] 1.95% | [6] 21.3%

Cc1c(-c2nnc(-c3ccccc3)o2)c(=O)n(-c2ccccc2)n1C
inactive: [1] -7.3% | [2] -6.6% | [3] -30.2% | [4] -27.1% | [5] -26.1% | [6] -21.6%

Cc1cc(C)c(C(=O)c2cccc(Cl)c2)c(C)c1
inactive: [1] -13% | [2] 4.7% | [3] 5.55% | [4] -56.9% | [5] 34.4% | [6] 22%

NCc1ccc(O)c(O)c1
inactive: [1] -13.9% | [2] 19.9% | [3] 15.3% | [4] 13% | [5] 5.6% | [6] 10.1%

CC(=O)N1C(=O)C(=O)c2ccccc21
inactive: [1] 5.9% | [2] -5.4% | [3] -4.8% | [4] -25% | [5] -1.5% | [6] 23.5%

CC1(C)C2CC=C(/C=N\Nc3ccc([N+](=O)[O-])cc3[N+](=O)[O-])C1C2 (configuration not stated)
inactive: [1] -1.5% | [2] 1.95% | [3] -2.3% | [4] -3.35% | [5] -11.6% | [6] -12.1%

O=C1NC(N2CCCC(CO)C2)=N/C1=C\c1ccc(O)cc1 (configuration not stated)
inactive: [1] 13.1% | [2] 2.05% | [3] -15.3% | [4] 33.4% | [5] -9.6% | [6] -31.6%

CN(C)CCC(=O)c1cccc(O)c1
inactive: [1] -27.9% | [2] -19% | [3] -6.4% | [4] -37.6% | [5] -9.45% | [6] -10.2%

Nc1ccc(-c2ccc(Nc3cc(S(=O)(=O)O)c(N)c4c3C(=O)c3ccccc3C4=O)cc2)c(S(=O)(=O)O)c1
inactive: [1] -23.9% | [2] 14.8% | [3] -32.5% | [4] 8.45% | [5] -38.1% | [6] -9.05%

O=C(Nc1ccccc1-c1nn(CO)c(=S)n(CO)c1=O)C(F)(F)F
inactive: [1] 40.2% | [2] 23.9% | [3] 43.2% | [4] 12.6% | [5] -22.6% | [6] 20.2%

CCCCOC(=O)c1ccc(NC(=O)Nc2ccc(SC)cc2)cc1
inactive: [1] -4.05% | [2] 1.8% | [3] 19.2% | [4] -8.75% | [5] 19.8% | [6] -13.1%

Nc1cccc(C(=O)Nc2ccc3c(O)cc(S(=O)(=O)O)cc3c2)c1
inactive: [1] 15.2% | [2] -3.1% | [3] 11.9% | [4] -30.4% | [5] -12.4% | [6] 7.05%

From PubChem BioAssay (NCI)
